In experiment [1] the target is Lysosomal acid glucosylceramidase (Homo sapiens) (UniProt P04062). Put plainly: Glucocerebrosidase-p2 (AID 348; in the data active means potency below about 10 µM; further: potency means the concentration at half of the fitted maximal effect). As to conditions: purified GBA, blue fluorogenic substrate, 40 min. A digest of the protocol: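 Normal human glucocerebrosidase (0.2 nM) with blue fluorogenic substrate (80 uM final) in citrate/phosphate pH 5.9 with 10mM sodium taurocholate, 0.01% tween-20; 40 min RT, NaOH/glycine stop; fluorescence Ex 365/Em 440; AC50 from a titration from 0.6 nM upwards.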

The target of experiment [2] is Cytochrome P450 1A2 (Homo sapiens) (UniProt P05177). Put plainly: p450-cyp1a2 (AID 410; calls by dose curve; further: potency means the concentration at half of the fitted maximal effect;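 on activity change, negative = inhibition: -100% = full effect of reference inhibitor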). As to conditions: recombinant CYP1A2, luciferin-ME demethylation, luminescence; series mostly up to 57 µM. The gist of the method:
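Luminescent demethylation readout: Luciferin-ME (100uM, equal to Km) turned over by 20nM CYP1A2 for 60 min at room temperature after NADPH regeneration addition, following 10 min compound preincubation. Normalization used 57 uM furafylline as full inhibition.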

A short description of experiment [3]: NFAT Signaling Pathway (AID 444).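 Further: carbachol stimulus at about its EC50 of 1 µM final; on the % scale 0 is the no-effect control and ±100 the full control effect.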 As to conditions: Jurkat NFAT-bla M1, carbachol, beta-lactamase ratio, 5 h. A digest of the protocol: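 Read-out: CCF4 FRET ratio (460 nm/530 nm) after 1 h RT dye loading, used for %activity and AC50 from titration series. Cells: Jurkat NFAT-β-lactamase/M1 line, treated with compound plus 1 uM carbachol for 5 h, 37 °C.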
Experiment [4] can be described thus: Stat Signaling Pathway (AID 446).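 Further: ME-180 cervical cancer cells given 40 pM IL-6 alongside compound; SIE-controlled beta-lactamase reporter measured as 460/530 nm FRET emission ratio; on the % scale 0 is the no-effect control and ±100 the full control effect.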 As to conditions: ME-180 SIE beta-lactamase reporter, IL-6 stimulated, 5 h. The gist of the method:
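Compound effects on IL-6-induced STAT reporter activity were measured in ME-180 cells. After overnight culture, cells were co-treated with 40 pM IL-6 for 5 hrs before beta-lactamase substrate loading at room temperature.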

In experiment [5] the target is Mitogen-activated protein kinase 10 (Mus musculus) (UniProt Q61831). Put plainly: JNK3 AlphaScreen Assay (AID 530).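 Further: kinase came from lysate of stimulated human HepG2 cells; signal reports phosphorylation of biotinylated GST-cJun 1-79 at Ser73 with 10 µM ATP; on the % scale 0 is the no-effect control and ±100 the full control effect.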 As to conditions: JNK3 lysate, c-Jun phosphorylation; series mostly up to 57.1 µM. The gist of the method: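 qHTS titrations with 15 min compound pre-incubation before adding ATP (10 uM final). Read-out: AlphaScreen of Ser73-phosphorylated biotin-GST-cJun using HepG2 lysate JNK3 activated by IL-1β and TNFα.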
Background: Alpha assays give light when donor and acceptor beads are brought close together.

The target in experiment [6] is 3',5'-cyclic-AMP phosphodiesterase 4B (Homo sapiens) (UniProt Q07343). Put plainly: qHTS Assay for Inhibitors of PDE-IV (AID 607; active means well fitted activation curve with a large enough effect in the main read-out, with a control signal flat, not every such curve was filed as active; further: % of control where 0% means no effect). Particulars: HEK293 ACTOne CNG channel cells, membrane potential fluorescence; series mostly up to 22.9 µM. A digest of the protocol:
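ACTOne HEK293 cells carry a modified cAMP-gated CNG channel and express endogenous PDE4; plated 1000 cells/well, compounds up to 22.9 uM final. Membrane-potential dye fluorescence (ex 535/em 590) was read; parental cells received 10 uM forskolin + 100 uM RO 20-1724.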
(In general: Quantitative high-throughput screening tests each substance at several concentrations.)

Experiment [7] has as its target Cytochrome P450 3A4 (Homo sapiens) (UniProt P08684). Put plainly: qHTS Assay for Activators of Cytochrome P450 3A4 (AID 885; active means well fitted curve in the direction sought with a large enough effect; an effect the other way counts as inactive or inconclusive; further: nearly all actives have a fitted effect of over 65% in size). As to conditions: recombinant CYP3A4, Luciferin-PPXE luminescence, 60 min; series mostly up to 57.1 µM. The gist of the method: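 CYP3A4 activity: Luciferin-PPXE O-dealkylation, 25uM substrate, 200mM KPO4, RT throughout. Read-out is luciferase luminescence; higher values reflect activation.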

Experiment [8] deals with Cytochrome P450 2D6 (Homo sapiens) (UniProt P10635). Put plainly: qHTS Assay for Inhibitors and Substrates of Cytochrome P450 2D6 (AID 891; active means well fitted curve in the direction sought with a large enough effect; an effect the other way counts as inactive or inconclusive; further: potency means the concentration at half of the fitted maximal effect; nearly all actives have a fitted effect of over 60% in size). Particulars: recombinant CYP2D6, luciferin-ME EGE luminescence; series mostly up to 57.1 µM. A digest of the protocol: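 Luminescent read-out of luciferin formed by 5 nM human CYP2D6 demethylating 30 uM Luciferin-ME EGE (Km level) over 60 min at room temperature after NADPH regeneration addition. Data normalized to full inhibition by 1.43 uM quinidine.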

The target of experiment [9] is Cytochrome P450 2C19 (Homo sapiens) (UniProt P33261). Put plainly: qHTS Assay for Inhibitors and Substrates of Cytochrome P450 2C19 (AID 899; active means well fitted curve in the direction sought with a large enough effect; an effect the other way counts as inactive or inconclusive; further: potency means the concentration at half of the fitted maximal effect; nearly all actives have a fitted effect of over 60% in size). Particulars: recombinant CYP2C19, luciferin-H EGE luminescence; series mostly up to 57.1 µM. A digest of the protocol: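 5nM enzyme + 10uM Luciferin-H EGE (=KM), 50mM KPO4; cpd pin-transferred, 10 min 37C; NADPH regen, 60 min 37C; stopped w/ luciferin detection reagent, 20 min; luminescence. Normalized to 57uM ketoconazole (AC100).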

Experiment [10] is described as follows: qHTS Assay for Lipid Storage Modulators (AID 1519; calls by dose curve). As to conditions: Drosophila S3 cells, BODIPY lipid droplet/cell ratio, laser cytometry, cells loaded with oleic acid. The gist of the method:
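Cells seeded at 5,000 per well were treated with compounds over a concentration series and loaded with oleic acid (400 uM, as added). Lipid droplet fluorescence (488 nm excitation, 500-530 nm channel) was read by laser-scanning cytometry and normalized to 20 uM Triacsin C.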

Experiment [11] concerns the target Ubiquitin carboxyl-terminal hydrolase 1 (Homo sapiens) (UniProt O94782). Put plainly: Inhibitors of USP1/UAF1: Pilot qHTS (AID 504865; active means well fitted curve in the direction sought with a large enough effect; an effect the other way counts as inactive or inconclusive;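 further: rhodamine fluorescence freed from ubiquitin-rhodamine substrate followed over time; top concentration of the series differs between compounds; on the % scale 0 is the no-effect control and ±100 the full control effect; nearly all actives have a fitted effect of over 35% in size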). As to conditions: purified USP1/UAF1, Ub-rhodamine cleavage fluorescence; series mostly up to 54.9 µM. A digest of the protocol:
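1nM USP1/UAF1 + cpd, 15 min RT; start w/ Ub-Rho 150nM final; kinetic FL 480/540 nm, 6 reads q60 s. Buffer 50mM HEPES pH 7.8, 0.5mM EDTA, 1mM TCEP, 0.01% Tween-20, 0.1 mg/ml BSA.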

Experiment [12] in a line: qHTS profiling for inhibitors of Plasmodium falciparum proliferation (AID 504749; active means well fitted curve in the direction sought with a large enough effect; an effect the other way counts as inactive or inconclusive;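 further: 0% = DMSO vehicle and full inhibition = artemisinin control; nearly all actives have a fitted effect of over 60% in size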). Particulars: P. falciparum in erythrocytes, SYBR Green DNA, 72 h, at 12.8 µM (top of the series). A digest of the protocol: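 SYBR Green fluorescence of parasite DNA, read after lysis and overnight dark incubation, measured growth over 72 h in erythrocyte culture at 0.3% parasitemia and 2.5% hematocrit. Data normalised to DMSO and 0.29 uM artemisinin, with plate-drift correction.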

The nature of experiment [13]: AP1 Signaling Pathway (AID 357).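 Further: ME-180 reporter cells stimulated with EGF at its EC50 level; on the % scale 0 is the no-effect control and ±100 the full control effect.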 As to conditions: ME-180 (cervical carcinoma) AP-1-bla reporter, EGF-induced, beta-lactamase ratio, 5 h; at 7.69 µM (top of the series) unless noted. A digest of the protocol:
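A ratiometric CCF4 readout (405 nm excitation; 460 and 530 nm emission) quantified AP-1-driven beta-lactamase in ME-180 cells after 5 h with compound and EC50 EGF; AC50 values were derived for activators and inhibitors.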

Experiment [14] has as its target Glucocorticoid receptor (Homo sapiens) (UniProt P04150). Put plainly: GR-EFC Redistribution (AID 451; calls by dose curve; further: potency means the concentration at half of the fitted maximal effect). Particulars: CHO-K1 GR-EFC translocation, beta-gal luminescence, 2 h. The gist of the method: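 Translocation of GR-ED fusion to nuclear EA restores b-gal, read by luminescence after 1 h room-temperature detection. Engineered CHO-K1 biosensor cells, 1,000/well, exposed 2 h at 37 C to titrations up to 46 uM final.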

Where [15] appears, read: measured here: cell count channel max response.
The mark [16] stands for this setting: measured here: lipid channel max response.
Where [17] appears, read: at 7.69 µM (top of the series) unless noted.

The structures appear in SMILES notation. Where “and” joins values, the source holds several entries; their conditions need not be identical. Equal entries are not always repeated. Results filed as inconclusive are left out. A structure can be active in one record and inactive in another. Calls of active or inactive are those of the source. Unless noted, the call rests on the fitted dose curve; in most records, active means well fitted curve in either direction with a large enough effect (not every such curve was filed as active); inconclusive means small, poorly fitted or top-dose-only effect, or another doubt; inactive means flat fitted curve, though single readings scatter.

Sequence of 3',5'-cyclic-AMP phosphodiesterase 4B (Homo sapiens) (Q07343 whole entry, looked up): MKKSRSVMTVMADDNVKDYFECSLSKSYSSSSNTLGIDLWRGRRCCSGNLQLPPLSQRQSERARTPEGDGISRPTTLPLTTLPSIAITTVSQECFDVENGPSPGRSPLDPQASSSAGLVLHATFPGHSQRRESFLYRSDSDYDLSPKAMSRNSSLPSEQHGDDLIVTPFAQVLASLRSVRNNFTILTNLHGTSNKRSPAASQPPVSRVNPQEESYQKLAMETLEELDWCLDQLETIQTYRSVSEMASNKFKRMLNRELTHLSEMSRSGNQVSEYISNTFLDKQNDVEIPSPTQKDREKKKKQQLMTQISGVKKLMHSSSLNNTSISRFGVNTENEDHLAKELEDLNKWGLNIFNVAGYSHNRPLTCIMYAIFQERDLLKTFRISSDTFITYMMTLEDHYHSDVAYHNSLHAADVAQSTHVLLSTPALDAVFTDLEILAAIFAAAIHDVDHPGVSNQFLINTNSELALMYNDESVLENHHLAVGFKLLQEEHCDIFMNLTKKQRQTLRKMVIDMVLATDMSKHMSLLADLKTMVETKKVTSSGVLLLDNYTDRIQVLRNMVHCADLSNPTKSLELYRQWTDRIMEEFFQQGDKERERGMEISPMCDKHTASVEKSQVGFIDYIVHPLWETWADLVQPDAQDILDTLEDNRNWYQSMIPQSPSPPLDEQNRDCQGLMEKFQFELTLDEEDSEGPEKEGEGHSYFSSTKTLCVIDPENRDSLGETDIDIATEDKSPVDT
Sequence of Lysosomal acid glucosylceramidase (Homo sapiens) (P04062 whole entry, looked up): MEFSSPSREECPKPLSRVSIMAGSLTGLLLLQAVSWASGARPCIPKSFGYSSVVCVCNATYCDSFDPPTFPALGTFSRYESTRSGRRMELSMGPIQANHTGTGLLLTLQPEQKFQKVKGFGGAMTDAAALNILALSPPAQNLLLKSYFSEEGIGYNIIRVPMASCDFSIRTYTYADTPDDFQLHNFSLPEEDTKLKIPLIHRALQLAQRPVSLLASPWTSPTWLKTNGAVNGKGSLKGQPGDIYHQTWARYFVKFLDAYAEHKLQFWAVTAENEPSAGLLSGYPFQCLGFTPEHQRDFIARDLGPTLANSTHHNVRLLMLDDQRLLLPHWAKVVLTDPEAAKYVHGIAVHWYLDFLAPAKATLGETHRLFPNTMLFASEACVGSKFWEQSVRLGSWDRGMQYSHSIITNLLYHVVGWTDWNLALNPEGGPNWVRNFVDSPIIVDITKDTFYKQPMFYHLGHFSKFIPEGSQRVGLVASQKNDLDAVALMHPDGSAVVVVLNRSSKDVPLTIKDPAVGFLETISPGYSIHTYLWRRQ
Sequence of Cytochrome P450 2D6 (Homo sapiens) (P10635 whole entry, looked up): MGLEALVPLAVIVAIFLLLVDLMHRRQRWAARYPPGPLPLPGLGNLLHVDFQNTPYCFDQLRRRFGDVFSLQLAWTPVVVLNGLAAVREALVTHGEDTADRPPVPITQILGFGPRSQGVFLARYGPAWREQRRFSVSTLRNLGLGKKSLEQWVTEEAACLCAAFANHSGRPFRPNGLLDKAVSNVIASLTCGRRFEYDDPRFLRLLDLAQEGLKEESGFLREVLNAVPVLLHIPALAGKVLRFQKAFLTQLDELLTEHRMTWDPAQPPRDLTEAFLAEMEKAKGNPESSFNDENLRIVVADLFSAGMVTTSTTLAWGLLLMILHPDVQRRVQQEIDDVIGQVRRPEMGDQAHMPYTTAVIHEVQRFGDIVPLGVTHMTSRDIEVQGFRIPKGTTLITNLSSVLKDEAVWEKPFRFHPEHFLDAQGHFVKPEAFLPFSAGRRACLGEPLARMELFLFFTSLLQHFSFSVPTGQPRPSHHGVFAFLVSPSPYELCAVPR
Sequence of Cytochrome P450 3A4 (Homo sapiens) (P08684 whole entry, looked up): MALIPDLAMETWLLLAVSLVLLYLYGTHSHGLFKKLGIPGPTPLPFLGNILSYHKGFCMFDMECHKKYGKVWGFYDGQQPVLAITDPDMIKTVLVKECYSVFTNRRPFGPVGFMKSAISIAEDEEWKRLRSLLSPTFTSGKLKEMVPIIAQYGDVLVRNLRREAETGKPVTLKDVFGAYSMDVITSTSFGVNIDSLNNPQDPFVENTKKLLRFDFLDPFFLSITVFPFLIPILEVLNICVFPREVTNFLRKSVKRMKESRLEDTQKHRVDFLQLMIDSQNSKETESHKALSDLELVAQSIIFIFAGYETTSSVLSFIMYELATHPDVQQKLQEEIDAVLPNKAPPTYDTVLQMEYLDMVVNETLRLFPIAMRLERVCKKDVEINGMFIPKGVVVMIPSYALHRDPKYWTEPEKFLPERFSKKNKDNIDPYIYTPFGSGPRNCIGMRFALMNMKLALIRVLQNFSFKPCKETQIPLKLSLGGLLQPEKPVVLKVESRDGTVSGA
Sequence of Glucocorticoid receptor (Homo sapiens) (P04150 whole entry, looked up, the tested form may be a part): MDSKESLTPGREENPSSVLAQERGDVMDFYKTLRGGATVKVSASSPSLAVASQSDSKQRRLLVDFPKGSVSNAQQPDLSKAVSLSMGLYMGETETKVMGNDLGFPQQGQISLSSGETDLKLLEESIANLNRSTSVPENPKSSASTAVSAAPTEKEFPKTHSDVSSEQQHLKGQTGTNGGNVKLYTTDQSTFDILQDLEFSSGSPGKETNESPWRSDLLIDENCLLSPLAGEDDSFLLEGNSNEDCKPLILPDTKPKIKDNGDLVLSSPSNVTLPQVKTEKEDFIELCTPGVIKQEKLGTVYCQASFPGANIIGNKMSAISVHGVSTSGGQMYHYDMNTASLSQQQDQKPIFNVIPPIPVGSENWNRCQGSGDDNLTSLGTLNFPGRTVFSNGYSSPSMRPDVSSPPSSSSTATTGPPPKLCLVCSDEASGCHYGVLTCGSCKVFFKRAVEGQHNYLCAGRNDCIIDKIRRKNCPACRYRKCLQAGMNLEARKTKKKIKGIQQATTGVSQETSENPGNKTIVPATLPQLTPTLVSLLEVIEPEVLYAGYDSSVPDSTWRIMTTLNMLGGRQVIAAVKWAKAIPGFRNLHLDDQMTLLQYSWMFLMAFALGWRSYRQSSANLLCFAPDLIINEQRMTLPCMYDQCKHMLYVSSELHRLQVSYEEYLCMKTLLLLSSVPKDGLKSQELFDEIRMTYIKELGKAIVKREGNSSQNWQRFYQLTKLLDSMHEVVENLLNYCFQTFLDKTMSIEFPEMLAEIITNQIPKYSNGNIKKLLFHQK
Sequence of Cytochrome P450 1A2 (Homo sapiens) (P05177 whole entry, looked up): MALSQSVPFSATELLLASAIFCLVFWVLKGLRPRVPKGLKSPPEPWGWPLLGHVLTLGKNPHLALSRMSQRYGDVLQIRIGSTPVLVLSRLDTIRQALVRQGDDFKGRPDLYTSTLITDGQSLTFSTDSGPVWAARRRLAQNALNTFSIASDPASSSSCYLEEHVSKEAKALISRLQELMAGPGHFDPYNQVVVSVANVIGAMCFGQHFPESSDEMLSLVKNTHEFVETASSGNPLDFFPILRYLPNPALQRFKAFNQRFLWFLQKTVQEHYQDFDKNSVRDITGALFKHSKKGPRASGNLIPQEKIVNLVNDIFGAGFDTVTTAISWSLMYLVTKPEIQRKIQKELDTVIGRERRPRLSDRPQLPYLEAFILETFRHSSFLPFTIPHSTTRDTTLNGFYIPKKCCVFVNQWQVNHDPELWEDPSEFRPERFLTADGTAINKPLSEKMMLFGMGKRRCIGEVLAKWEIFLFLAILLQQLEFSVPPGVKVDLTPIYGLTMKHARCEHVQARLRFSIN
Sequence of Ubiquitin carboxyl-terminal hydrolase 1 (Homo sapiens) (O94782 whole entry, looked up): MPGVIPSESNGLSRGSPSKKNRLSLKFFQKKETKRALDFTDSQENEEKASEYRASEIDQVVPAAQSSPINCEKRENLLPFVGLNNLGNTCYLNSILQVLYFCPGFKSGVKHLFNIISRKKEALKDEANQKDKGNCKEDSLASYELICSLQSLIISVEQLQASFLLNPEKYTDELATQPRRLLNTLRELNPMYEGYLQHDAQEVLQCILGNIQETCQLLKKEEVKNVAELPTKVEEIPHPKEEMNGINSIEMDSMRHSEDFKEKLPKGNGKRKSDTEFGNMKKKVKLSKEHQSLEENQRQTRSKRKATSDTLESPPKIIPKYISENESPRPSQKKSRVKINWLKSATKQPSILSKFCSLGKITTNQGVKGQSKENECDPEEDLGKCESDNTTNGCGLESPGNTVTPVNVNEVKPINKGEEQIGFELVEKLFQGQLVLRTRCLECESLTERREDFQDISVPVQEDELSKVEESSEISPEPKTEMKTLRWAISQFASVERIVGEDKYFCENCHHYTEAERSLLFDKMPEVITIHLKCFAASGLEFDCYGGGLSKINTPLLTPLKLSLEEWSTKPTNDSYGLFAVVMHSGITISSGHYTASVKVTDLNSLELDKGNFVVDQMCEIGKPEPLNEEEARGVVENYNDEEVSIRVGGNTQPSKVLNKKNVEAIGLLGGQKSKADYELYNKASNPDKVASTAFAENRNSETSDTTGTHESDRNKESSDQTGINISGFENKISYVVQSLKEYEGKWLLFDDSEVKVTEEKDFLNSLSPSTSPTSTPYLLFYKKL
Sequence of Cytochrome P450 2C19 (Homo sapiens) (P33261 whole entry, looked up): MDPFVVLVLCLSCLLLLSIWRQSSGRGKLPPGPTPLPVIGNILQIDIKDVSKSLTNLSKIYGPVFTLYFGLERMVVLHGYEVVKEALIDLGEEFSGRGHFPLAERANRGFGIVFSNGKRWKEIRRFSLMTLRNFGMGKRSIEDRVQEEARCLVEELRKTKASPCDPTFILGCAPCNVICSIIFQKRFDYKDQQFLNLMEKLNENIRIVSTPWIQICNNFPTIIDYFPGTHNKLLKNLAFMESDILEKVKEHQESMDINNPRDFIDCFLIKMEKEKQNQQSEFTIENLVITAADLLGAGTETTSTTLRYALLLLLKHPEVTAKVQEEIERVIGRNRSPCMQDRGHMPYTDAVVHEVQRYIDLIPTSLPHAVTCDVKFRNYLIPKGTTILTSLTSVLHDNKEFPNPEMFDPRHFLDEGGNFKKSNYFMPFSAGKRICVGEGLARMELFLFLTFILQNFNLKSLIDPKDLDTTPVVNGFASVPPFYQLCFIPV

For the molecule `CC[C@@]12CCCN3CCc4c(n(c5ccccc45)C(=O)C1)[C@H]32`, the Potency in experiment [1] is > 11.4 µM (inactive); in experiment [2], 10 µM (active); in experiment [8], 20 nM (active) and 63.1 nM (active) and 251 nM (active); in [9] it was 7.94 µM (active). In addition, the activity change, negative = inhibition in [2] is -9.8% [at 2.29 µM] (inactive); in experiment [3] (at 7.69 µM (top of the series)), -5.89% (inactive); in [3] (at 17.2 µM (top of the series)), -3.8% (inactive); in [10] (at 25.7 µM (top of the series)), -0.21% (inactive). The activity, negative = inhibition in [4] (at 7.69 µM (top of the series)) is 8.55% (inactive); in experiment [4] (at 17.2 µM (top of the series)), 14.6% (inactive); in experiment [12] (parasite line A), 14.8% (inactive); in [12] (parasite line B), -2.22% (inactive). For the same molecule, the Potency result in experiment [5], in [6], in [7] and in experiment [11] was “inactive” in each case. The max response in experiment [10] (setting [15]) is -16.7%; in experiment [10] (setting [16]), -14%.
On to `N#Cc1ccc(CN2CCCC3(CCN(C(=O)c4cc(C(F)(F)F)cc(C(F)(F)F)c4)CC3)C2)cc1`, for which the Potency in [1] is > 11.4 µM (inactive); in experiment [14], > 46 µM (inactive). In addition, the activity change, negative = inhibition in experiment [13] is 16.4% (inactive); in [10] (at 57.5 µM (top of the series)), 1.75% (inactive). In [4] (setting [17]), the activity, negative = inhibition is -17.3% (inactive). The Potency result in [5] and in [6] was “inactive” throughout. The results for the max response in experiment [10] (setting [15]) and in experiment [10] (setting [16]) were 18.7% and 26.7%, respectively.
`O=C(c1cc(C(F)(F)F)cc(C(F)(F)F)c1)N1CCC2(CCCN(c3ccncc3)C2)CC1`: the Potency was > 11.4 µM (inactive) in experiment [1] and > 46 µM (inactive) in experiment [14]. Further, in [4] (setting [17]), the activity, negative = inhibition is 16.9% (inactive). Besides, the Potency result in experiment [5] and in experiment [6] was “inactive” throughout. Also, the activity change, negative = inhibition in experiment [10] (at 57.5 µM (top of the series)) is 5.04% (inactive). For the same molecule, the values for the max response in [10] (setting [15]) and in experiment [10] (setting [16]) were 8.86% and 16%, respectively.

(Values after PubChem BioAssay (NCATS).)
